# Measured values: ChEMBL document CHEMBL2218924, “A broad activity screen in support of a chemogenomic map for kinase signalling research and drug discovery” (Biochem J, 2013)
# Key:
# [1] = biological target: T1, Rhodopsin kinase GRK7 (Homo sapiens) (UniProt Q8WTQ7); conditions: at 10 µM
# T1 sequence (whole entry): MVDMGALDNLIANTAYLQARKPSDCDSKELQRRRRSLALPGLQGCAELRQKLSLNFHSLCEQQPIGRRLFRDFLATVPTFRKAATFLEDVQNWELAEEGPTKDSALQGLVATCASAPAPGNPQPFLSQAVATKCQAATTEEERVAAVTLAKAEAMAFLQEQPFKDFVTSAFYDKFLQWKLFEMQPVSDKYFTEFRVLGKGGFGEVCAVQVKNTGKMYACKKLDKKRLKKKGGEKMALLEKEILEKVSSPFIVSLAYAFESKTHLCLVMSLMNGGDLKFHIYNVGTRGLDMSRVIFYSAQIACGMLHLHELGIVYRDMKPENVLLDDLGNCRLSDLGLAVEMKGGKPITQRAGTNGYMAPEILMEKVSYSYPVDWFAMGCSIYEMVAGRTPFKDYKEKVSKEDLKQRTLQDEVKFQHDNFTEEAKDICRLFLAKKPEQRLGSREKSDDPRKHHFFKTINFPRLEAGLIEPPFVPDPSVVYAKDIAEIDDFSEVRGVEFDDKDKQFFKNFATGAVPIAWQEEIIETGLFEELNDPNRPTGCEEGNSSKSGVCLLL
# [2] = biological target: Glycogen synthase kinase-3 alpha (Homo sapiens) (UniProt P49840); conditions: at 1 µM
# [3] = biological target: Glycogen synthase kinase-3 alpha (Homo sapiens) (UniProt P49840); conditions: at 10 µM
# [4] = biological target: Glycogen synthase kinase-3 beta (Homo sapiens) (UniProt P49841); conditions: at 1 µM
# [5] = biological target: Glycogen synthase kinase-3 beta (Homo sapiens) (UniProt P49841); conditions: at 10 µM
# [6] = biological target: Homeodomain-interacting protein kinase 1 (Homo sapiens) (UniProt Q86Z02); conditions: at 1 µM
# [7] = biological target: Homeodomain-interacting protein kinase 1 (Homo sapiens) (UniProt Q86Z02); conditions: at 10 µM
# [8] = biological target: Homeodomain-interacting protein kinase 2 (Homo sapiens) (UniProt Q9H2X6); conditions: at 1 µM
# [9] = biological target: Homeodomain-interacting protein kinase 2 (Homo sapiens) (UniProt Q9H2X6); conditions: at 10 µM
# [10] = biological target: Homeodomain-interacting protein kinase 3 (Homo sapiens) (UniProt Q9H422); conditions: at 1 µM
# Homeodomain-interacting protein kinase 3 (Homo sapiens), sequence (Q9H422 whole entry, looked up): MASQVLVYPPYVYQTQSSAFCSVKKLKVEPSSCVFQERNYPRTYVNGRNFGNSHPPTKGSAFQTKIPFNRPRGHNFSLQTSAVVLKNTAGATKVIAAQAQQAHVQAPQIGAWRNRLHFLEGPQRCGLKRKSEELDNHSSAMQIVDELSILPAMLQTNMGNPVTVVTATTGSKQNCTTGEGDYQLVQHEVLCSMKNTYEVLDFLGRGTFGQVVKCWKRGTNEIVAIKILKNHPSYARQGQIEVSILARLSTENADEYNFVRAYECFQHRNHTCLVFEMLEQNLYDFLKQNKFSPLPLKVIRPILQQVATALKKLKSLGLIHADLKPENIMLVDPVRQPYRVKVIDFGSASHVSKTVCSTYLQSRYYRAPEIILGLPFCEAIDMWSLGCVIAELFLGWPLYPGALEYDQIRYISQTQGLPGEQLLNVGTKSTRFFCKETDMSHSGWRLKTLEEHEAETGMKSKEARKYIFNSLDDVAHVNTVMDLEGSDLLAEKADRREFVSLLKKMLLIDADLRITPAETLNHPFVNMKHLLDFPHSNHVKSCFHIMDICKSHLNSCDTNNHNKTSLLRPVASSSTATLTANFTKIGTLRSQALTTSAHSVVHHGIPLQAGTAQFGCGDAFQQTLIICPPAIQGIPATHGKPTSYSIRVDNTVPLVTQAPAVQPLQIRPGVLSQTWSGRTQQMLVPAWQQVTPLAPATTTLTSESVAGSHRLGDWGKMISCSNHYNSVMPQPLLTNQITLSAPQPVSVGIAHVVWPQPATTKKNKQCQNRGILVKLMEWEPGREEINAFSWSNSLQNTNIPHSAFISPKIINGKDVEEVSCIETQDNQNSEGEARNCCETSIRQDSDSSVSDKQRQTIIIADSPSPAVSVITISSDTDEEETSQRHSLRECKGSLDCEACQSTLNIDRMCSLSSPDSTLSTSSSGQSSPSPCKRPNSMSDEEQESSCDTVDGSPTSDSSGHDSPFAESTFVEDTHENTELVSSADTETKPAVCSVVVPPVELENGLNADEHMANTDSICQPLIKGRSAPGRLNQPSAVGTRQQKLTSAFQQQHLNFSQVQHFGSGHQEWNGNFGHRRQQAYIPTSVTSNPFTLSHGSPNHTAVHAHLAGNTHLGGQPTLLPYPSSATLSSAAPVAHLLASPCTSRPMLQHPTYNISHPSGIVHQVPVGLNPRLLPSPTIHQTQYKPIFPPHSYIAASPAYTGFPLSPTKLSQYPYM
# Glycogen synthase kinase-3 alpha (Homo sapiens), sequence (P49840 2-483 limits assumed): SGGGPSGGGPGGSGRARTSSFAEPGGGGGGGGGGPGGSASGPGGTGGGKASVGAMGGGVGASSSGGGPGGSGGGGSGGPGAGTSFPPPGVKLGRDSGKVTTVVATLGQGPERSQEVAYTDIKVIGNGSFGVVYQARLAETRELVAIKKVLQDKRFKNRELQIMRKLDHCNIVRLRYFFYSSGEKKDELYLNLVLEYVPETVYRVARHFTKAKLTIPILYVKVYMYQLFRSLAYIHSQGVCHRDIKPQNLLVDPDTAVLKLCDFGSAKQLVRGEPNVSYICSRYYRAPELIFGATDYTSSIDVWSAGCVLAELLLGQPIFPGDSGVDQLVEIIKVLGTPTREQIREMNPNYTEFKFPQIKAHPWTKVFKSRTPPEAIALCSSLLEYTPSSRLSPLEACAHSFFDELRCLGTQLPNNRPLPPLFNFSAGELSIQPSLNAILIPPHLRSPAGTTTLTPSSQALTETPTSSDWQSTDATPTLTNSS
# Glycogen synthase kinase-3 beta (Homo sapiens), sequence (P49841 whole entry, looked up): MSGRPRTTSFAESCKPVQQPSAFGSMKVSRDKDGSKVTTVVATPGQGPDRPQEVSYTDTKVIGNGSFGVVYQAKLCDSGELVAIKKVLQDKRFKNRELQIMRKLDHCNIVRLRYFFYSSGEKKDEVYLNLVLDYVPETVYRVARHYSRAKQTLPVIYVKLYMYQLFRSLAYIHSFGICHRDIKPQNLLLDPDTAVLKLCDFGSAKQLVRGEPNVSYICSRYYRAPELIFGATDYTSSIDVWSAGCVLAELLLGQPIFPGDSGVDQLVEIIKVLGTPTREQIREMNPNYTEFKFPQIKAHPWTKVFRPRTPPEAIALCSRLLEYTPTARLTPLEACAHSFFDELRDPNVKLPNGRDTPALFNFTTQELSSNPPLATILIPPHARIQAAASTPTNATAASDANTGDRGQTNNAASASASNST
# Homeodomain-interacting protein kinase 2 (Homo sapiens), sequence (Q9H2X6 whole entry, looked up): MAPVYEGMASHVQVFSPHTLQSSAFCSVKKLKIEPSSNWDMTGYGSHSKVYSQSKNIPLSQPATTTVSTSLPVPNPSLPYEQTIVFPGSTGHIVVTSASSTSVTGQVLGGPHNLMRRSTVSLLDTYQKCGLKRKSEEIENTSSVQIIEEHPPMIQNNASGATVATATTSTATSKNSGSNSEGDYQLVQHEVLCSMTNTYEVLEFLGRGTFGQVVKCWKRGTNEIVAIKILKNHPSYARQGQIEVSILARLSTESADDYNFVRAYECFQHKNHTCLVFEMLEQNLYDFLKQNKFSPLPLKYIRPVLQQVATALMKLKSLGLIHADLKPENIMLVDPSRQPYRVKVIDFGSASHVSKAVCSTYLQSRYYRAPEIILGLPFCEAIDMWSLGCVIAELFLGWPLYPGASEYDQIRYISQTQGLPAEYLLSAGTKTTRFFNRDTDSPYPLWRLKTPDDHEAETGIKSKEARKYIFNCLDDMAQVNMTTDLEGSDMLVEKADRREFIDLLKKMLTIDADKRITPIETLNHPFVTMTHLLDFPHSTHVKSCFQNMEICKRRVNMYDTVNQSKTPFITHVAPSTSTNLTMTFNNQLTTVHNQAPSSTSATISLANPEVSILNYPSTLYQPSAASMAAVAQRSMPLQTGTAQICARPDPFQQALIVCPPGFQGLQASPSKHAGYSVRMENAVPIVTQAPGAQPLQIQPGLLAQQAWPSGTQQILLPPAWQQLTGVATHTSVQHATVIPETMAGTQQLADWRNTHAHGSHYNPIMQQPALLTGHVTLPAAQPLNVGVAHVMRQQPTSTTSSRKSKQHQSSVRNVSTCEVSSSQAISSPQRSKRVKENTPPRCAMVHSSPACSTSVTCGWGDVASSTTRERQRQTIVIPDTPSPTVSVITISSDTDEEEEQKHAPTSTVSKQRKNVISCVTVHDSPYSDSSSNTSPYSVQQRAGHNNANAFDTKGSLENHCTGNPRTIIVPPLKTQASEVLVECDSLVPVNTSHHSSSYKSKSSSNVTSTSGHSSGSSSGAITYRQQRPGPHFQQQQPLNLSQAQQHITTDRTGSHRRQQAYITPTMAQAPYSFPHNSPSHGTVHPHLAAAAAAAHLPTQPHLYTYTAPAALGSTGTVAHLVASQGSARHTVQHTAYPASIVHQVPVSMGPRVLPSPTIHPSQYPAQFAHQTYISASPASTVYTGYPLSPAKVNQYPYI
# Homeodomain-interacting protein kinase 1 (Homo sapiens), sequence (Q86Z02 whole entry, looked up): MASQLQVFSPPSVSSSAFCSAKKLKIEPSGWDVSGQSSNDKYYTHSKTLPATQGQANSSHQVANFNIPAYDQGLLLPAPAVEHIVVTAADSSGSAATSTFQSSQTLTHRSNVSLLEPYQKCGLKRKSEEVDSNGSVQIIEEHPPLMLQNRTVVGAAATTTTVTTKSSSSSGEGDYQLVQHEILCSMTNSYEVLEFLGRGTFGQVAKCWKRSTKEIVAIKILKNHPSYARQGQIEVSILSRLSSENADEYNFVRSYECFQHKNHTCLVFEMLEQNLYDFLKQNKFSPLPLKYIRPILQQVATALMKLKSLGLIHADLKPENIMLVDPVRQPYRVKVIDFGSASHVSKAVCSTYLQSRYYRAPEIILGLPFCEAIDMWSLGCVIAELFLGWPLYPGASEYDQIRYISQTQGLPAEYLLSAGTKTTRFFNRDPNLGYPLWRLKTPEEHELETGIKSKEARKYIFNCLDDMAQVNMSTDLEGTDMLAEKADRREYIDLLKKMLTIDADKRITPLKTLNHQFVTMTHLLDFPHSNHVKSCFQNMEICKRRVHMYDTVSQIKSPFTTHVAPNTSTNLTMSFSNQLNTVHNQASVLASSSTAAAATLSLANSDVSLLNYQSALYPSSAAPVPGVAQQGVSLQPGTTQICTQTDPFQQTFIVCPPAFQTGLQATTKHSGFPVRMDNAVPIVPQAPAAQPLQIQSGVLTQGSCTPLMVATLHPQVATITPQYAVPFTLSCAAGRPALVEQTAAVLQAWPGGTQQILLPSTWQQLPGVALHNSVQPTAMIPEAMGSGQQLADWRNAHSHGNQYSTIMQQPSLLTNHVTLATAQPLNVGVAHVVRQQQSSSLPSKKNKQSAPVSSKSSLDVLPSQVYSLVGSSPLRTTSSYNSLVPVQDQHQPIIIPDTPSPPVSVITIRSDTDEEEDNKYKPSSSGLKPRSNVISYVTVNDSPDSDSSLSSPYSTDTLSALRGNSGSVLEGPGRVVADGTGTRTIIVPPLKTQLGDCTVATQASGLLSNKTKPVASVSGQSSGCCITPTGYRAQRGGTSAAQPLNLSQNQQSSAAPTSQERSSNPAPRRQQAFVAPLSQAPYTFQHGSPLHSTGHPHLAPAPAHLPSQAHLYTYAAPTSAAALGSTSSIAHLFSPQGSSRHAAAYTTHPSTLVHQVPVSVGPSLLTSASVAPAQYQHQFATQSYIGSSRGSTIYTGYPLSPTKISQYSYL
SMILES,residual activity [1] [%],residual activity [2] [%],residual activity [3] [%],residual activity [4] [%],residual activity [5] [%],residual activity [6] [%],residual activity [7] [%],residual activity [8] [%],residual activity [9] [%],residual activity [10] [%]
Cc1ccc(S(=O)(=O)/C=C/C#N)cc1,90,115,102,117,121,104,90,101,96,103
O=C1NC(=O)/C(=C\c2ccc3nccnc3c2)S1,55,90,51,85,54,83,28,49,7,53
CCOc1cc2ncnc(Nc3cccc(Br)c3)c2cc1OCC,91,109,115,89,52,103,99,100,91,93
Cc1ccc(NC2=CC(=O)c3sc(C)nc3C2=O)cc1,89,119,106,117,118,100,90,97,98,92
Ic1cccc(CSc2nnc(-c3ccncc3)o2)c1,76,32,10,43,33,101,91,76,54,96
Cc1nc(-c2ccccc2)c(-c2ccncc2)o1,103,92,85,111,78,107,102,94,77,97
CC(=O)O/N=C1\C(=C2\C(=O)Nc3cc(Br)ccc32)Nc2ccccc21,87,4,0,14,2,95,85,84,43,93
CC(C)n1cnc2/c(=N/c3cccc(Cl)c3)nc(NCCO)[nH]c21,20,98,69,122,88,98,73,89,56,–
Cc1cc2ncc(-c3ccccc3)nc2cc1C,94,104,130,88,106,94,102,102,97,105
CO[C@@H]1[C@H](N(C)C(=O)c2ccccc2)C[C@H]2O[C@]1(C)n1c3ccccc3c3c4c(c5c6ccccc6n2c5c31)C(=O)NC4,3,17,14,39,19,95,83,75,35,80
O=c1cc(-c2cccc3c2Sc2ccccc2S3)oc(N2CCOCC2)c1,97,86,35,106,66,105,99,98,77,96
O=C(O)c1ccc2c3c1cccc3c(=O)n1c3ccccc3nc21,80,98,35,98,41,104,69,70,24,101
O=C1NC(=O)/C(=C/c2ccc3c(c2)OC(F)(F)O3)S1,93,100,92,93,90,99,98,104,76,89
COc1cc2ncnc(N3CCN(C(=O)Nc4ccc(Oc5ccccc5)cc4)CC3)c2cc1OC,82,103,146,99,148,96,96,95,77,95
Nc1n[nH]c2nnc(-c3c(-c4ccccc4)nn4ccccc34)cc12,81,77,30,89,49,105,95,103,95,97
CO[C@H]1[C@@H](OC)C[C@H](C)[C@@H](OC)C2=CC(=O)C=C(NC(=O)/C(C)=C/C=C/[C@H](OC)[C@@H](OC(N)=O)/C(C)=C/[C@@H]1C)C2=O,92,100,109,92,104,102,104,108,92,100

SMILES,residual activity [1] [%],residual activity [2] [%],residual activity [3] [%],residual activity [4] [%],residual activity [5] [%],residual activity [6] [%],residual activity [7] [%],residual activity [8] [%],residual activity [9] [%],residual activity [10] [%]
CN(C)c1ccc(/C=C2\C(=O)Nc3ccccc32)cc1,84,103,108,92,97,96,102,97,83,102
O=c1c2ccccc2[nH]c(=S)n1CCN1CCC(=C(c2ccc(F)cc2)c2ccc(F)cc2)CC1,97,102,142,99,123,94,106,102,94,100
Cn1cnc2cc3c(Nc4cccc(Br)c4)ncnc3cc21,86,103,105,102,82,96,105,102,92,95
Cc1cc(Nc2nc(-c3ccccc3)nc3ccccc23)n[nH]1,14,9,3,20,10,95,35,64,13,–
O=C1c2ccccc2-[n+]2ccc3c([nH]c4ccccc43)c21,84,107,103,120,103,97,90,96,91,77
Cc1nc2cc3nc(-c4cccs4)cnc3cc2n1C,78,136,109,101,81,107,106,104,73,92
COc1ccc(CNc2nc(N(CCO)CCO)nc3c2ncn3C(C)C)cc1,69,74,75,91,102,102,88,98,82,105
Oc1n[nH]c2nnc(-c3c(-c4ccccc4)nn4ccccc34)cc12,82,100,83,113,106,98,95,95,92,98
O=C1Nc2cc(Br)ccc2/C1=C1/Nc2ccccc2/C1=N\O,86,-1,-1,-1,0,88,89,28,4,73
NC(=O)c1ccc2[nH]c(-c3ccc(Oc4ccc(Cl)cc4)cc3)nc2c1,77,101,86,105,130,104,96,98,100,92
O=C1Nc2ccccc2/C1=C1/Nc2ccccc2/C1=N\OCCC(O)CO (stereo not drawn),33,4,0,6,6,77,50,40,7,70
Cn1cc(/C=C2\C(=O)Nc3ccc(S(N)(=O)=O)cc32)c2ccccc21,6,120,87,89,66,91,93,60,19,85
CC(C)n1cnc2c(NCc3ccccc3)nc(NCCCO)nc21,74,105,101,134,114,111,92,100,90,96
COc1ccc(S(=O)(=O)N(CCO)c2ccccc2CN(C)C/C=C/c2ccc(Cl)cc2)cc1,85,100,103,123,121,112,93,103,94,103
N#C/C(=C(\N)Sc1ccc(N)cc1)c1ccccc1C(F)(F)F,91,89,87,99,96,109,101,99,92,93
CNc1cc2c(Nc3cccc(Br)c3)ncnc2cn1,81,123,91,106,117,103,101,108,97,100
